“And” between values parts separate entries of the source, which are not always exact repeats. Identical values can stand only once. Results filed as inconclusive are left out. Values without a mark were called inactive. The source made the active and inactive calls. Calls come from the whole dose curve; as a rule, active = well fitted curve in the direction sought with a large enough effect; inconclusive = small, poorly fitted or top-dose-only effect, or another doubt; inactive = no such curve, though single readings can be large; an effect the other way counts as inactive or inconclusive.
% is set by controls: 0 for no effect and ±100 for the full control effect.

One assay has as its system Tov-21-G. The assay is described as follows: Primary qHTS to identify gynecologic anti-cancer compounds using libraries of approved drugs and bioactive compounds (AID 1345084). Note: nearly all actives have a fitted effect of over 55% in size. Note: potency is the fitted concentration of half-maximal effect. The note with it: Gynecologic cancer cell panel viability, ATPlite luminescence, 48 h; series mostly up to 57.5 µM; activity change, negative = cytotoxicity: at the top concentration. In a few lines:
(§1)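 Cell viability after 48 h drug treatment, ATPlite luminescence readout; five doses.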
For orientation: Quantitative high-throughput screening tests each substance at several concentrations.
For the compound `Cc1ccc(C(=O)Nc2ccc(CN3CCN(C)CC3)c(C(F)(F)F)c2)cc1C#Cc1cnc2cccnn12`, the Potency is 7.08 µM (active).

Consider `O=C(Nc1ncc(-c2cc(C(F)F)nn2-c2c(Cl)cccc2Cl)s1)C1CC1`, for which the Potency is 1.78 µM (active).

For the compound `CCNC(=O)Nc1ccc2ncc(Nc3ccc(C)cc3)nc2n1`, the “activity change, negative = cytotoxicity” value was 4.04%.

For the compound `Nc1ncnc2c1c(-c1cnc3[nH]ccc3c1)nn2C1CCCC1`, the Potency was 6.31 µM (active).

In the case of `COC(=O)C1=C(C)NC(C)=C(C(=O)OCCN2CCN(C(c3ccccc3)c3ccccc3)CC2)C1c1cccc([N+](=O)[O-])c1` (stereo not drawn), the “activity change, negative = cytotoxicity” value is 8.32%.

As to `CC1(O)CC(c2nc(-c3ccc4ccc(-c5ccccc5)nc4c3)c3c(N)nccn23)C1` (stereo not drawn), the “activity change, negative = cytotoxicity” value was 6.84%.

Turning to `Cc1cn(-c2cc(NC(=O)c3ccc(C)c(Nc4nccc(-c5cccnc5)n4)c3)cc(C(F)(F)F)c2)cn1`, the “activity change, negative = cytotoxicity” value is 4.75%.

Turning to `Fc1cc(-c2cccc3ncc(-c4cnn(C5CCNCC5)c4)nc23)cc(F)c1CN1CCOCC1`, the Potency was 11.2 µM (active).

As for `O=C(c1ccc(Nc2nccc(-c3cc4ccccc4s3)n2)cc1)N1CCC(N2CCCC2)CC1`, the Potency is 28.2 µM (active).

For `CC(=O)c1c(C)c2cnc(Nc3ccc(N4CCNCC4)cn3)nc2n(C2CCCC2)c1=O`, the activity change, negative = cytotoxicity was -13.1% [at 6.55 µM].

For `OCc1ccc(-c2ccc(-c3ccc(CO)s3)o2)s1`, the “activity change, negative = cytotoxicity” value was -20.6% [at 25.3 µM].

With `Cc1nc(N)ncc1-c1nc(N2CCOCC2)c2sc(C(C)(C)O)cc2n1`, the Potency is 7.94 µM (active).

For `N#CCNC(=O)c1ccc(-c2ccnc(Nc3ccc(N4CCOCC4)cc3)n2)cc1`, the Potency is 14.1 µM (active).

`O=C(Nc1cc(C(F)(F)F)cc(C(F)(F)F)c1)c1cc(Cl)ccc1O`: the Potency is 8.91 µM (active).

As for `Cn1cc(-c2ccncc2)c(-c2ccc(OCc3ccc4ccccc4n3)cc2)n1`, the “activity change, negative = cytotoxicity” value was 1.64%.

On to `COC(=O)Nc1ccc(-c2nc(N3CCOCC3)c3cnn(C4CCN(Cc5cccnc5)CC4)c3n2)cc1`, for which the Potency was 2.82 µM (active).

Turning to `O=C(Cc1ccc(-c2ccc(OCCN3CCOCC3)cc2)cn1)NCc1ccccc1`, the Potency is 2 µM (active).

Another assay relates to Tov112D. The assay is described as above. Conditions: Gynecologic cancer cell panel viability, ATPlite luminescence, 48 h; series mostly up to 57.5 µM; activity change, negative = cytotoxicity: at the top concentration. In a few lines:
as §1
Consider `C=CC(=O)Nc1cc2c(Nc3ccc(F)c(Cl)c3)ncnc2cc1OCCCN1CCOCC1`, for which the “activity change, negative = cytotoxicity” value is -20.3%.

In the case of `COC(=O)c1ccc2c(C(=Nc3ccc(N(C)C(=O)CN4CCN(C)CC4)cc3)c3ccccc3)c(O)[nH]c2c1`, the “activity change, negative = cytotoxicity” value is -17.7%.

As to `Cc1ccc(C(=O)Nc2ccc(CN3CCN(C)CC3)c(C(F)(F)F)c2)cc1C#Cc1cnc2cccnn12`, the Potency was 7.94 µM (active).

`O=C(Nc1ncc(-c2cc(C(F)F)nn2-c2c(Cl)cccc2Cl)s1)C1CC1`: the Potency was 1.58 µM (active).

For the compound `CCNC(=O)Nc1ccc2ncc(Nc3ccc(C)cc3)nc2n1`, the “activity change, negative = cytotoxicity” value is 4.66%.

With `Nc1ncnc2c1c(-c1cnc3[nH]ccc3c1)nn2C1CCCC1`, the Potency is 5.01 µM (active).

As to `COC(=O)C1=C(C)NC(C)=C(C(=O)OCCN2CCN(C(c3ccccc3)c3ccccc3)CC2)C1c1cccc([N+](=O)[O-])c1` (stereo not drawn), the “activity change, negative = cytotoxicity” value is -24.5%.

As to `COc1ccc(C(=O)CC2(O)C(=O)Nc3c(Cl)ccc(Cl)c32)cc1` (stereo not drawn), the Potency was 3.98 µM (active).

For `CC1(O)CC(c2nc(-c3ccc4ccc(-c5ccccc5)nc4c3)c3c(N)nccn23)C1` (stereo not drawn), the “activity change, negative = cytotoxicity” value was 1.68%.

Take `CC(=O)Nc1sc2c(c1-c1nc3ccccc3s1)CNC2`: the “activity change, negative = cytotoxicity” value was -26.9%.

On to `Cc1cn(-c2cc(NC(=O)c3ccc(C)c(Nc4nccc(-c5cccnc5)n4)c3)cc(C(F)(F)F)c2)cn1`, for which the “activity change, negative = cytotoxicity” value is 11.6%.

As to `O=C(c1ccc(Nc2nccc(-c3cc4ccccc4s3)n2)cc1)N1CCC(N2CCCC2)CC1`, the “activity change, negative = cytotoxicity” value is -2.15%.

As for `CC(=O)c1c(C)c2cnc(Nc3ccc(N4CCNCC4)cn3)nc2n(C2CCCC2)c1=O`, the activity change, negative = cytotoxicity is -4.97% [at 6.55 µM].

With `Cc1cc(C(=O)N2CCN(c3cccc(Cl)c3)CC2)n(-c2ccccc2)n1`, the Potency was 3.98 µM (active).

As to `N#CCNC(=O)c1ccc(-c2ccnc(Nc3ccc(N4CCOCC4)cc3)n2)cc1`, the “activity change, negative = cytotoxicity” value was -12.5%.

`O=C(Nc1cc(C(F)(F)F)cc(C(F)(F)F)c1)c1cc(Cl)ccc1O`: the Potency was 3.55 µM (active).

With `CS(=O)(=O)N1CCN(Cc2cc3nc(-c4cccc5[nH]ncc45)nc(N4CCOCC4)c3s2)CC1`, the “activity change, negative = cytotoxicity” value was -35.2%.

For `Cn1cc(-c2ccncc2)c(-c2ccc(OCc3ccc4ccccc4n3)cc2)n1`, the “activity change, negative = cytotoxicity” value is 1.34%.

`Cc1cc(Nc2cc(CN3CCOCC3)c3nc(C)c(Cc4ccc(Cl)cc4F)n3n2)n[nH]1`: the “activity change, negative = cytotoxicity” value is -5.83%.

`COC(=O)Nc1nc2ccc(C(=O)c3ccc(F)cc3)cc2[nH]1`: the Potency was 3.55 µM (active).

Turning to `O=C(Cc1ccc(-c2ccc(OCCN3CCOCC3)cc2)cn1)NCc1ccccc1`, the Potency was 1 µM (active).

`Nc1ncnc2c1c(-c1cccc(OCc3ccccc3)c1)cn2C1CC(CN2CCCC2)C1` (stereo not drawn): the “activity change, negative = cytotoxicity” value was -20.8%.

Test system in the next assay: not listed separately
The assay is described as follows: Drug repurposing screens with cells derived from glioblastoma tumor samples (AID 1345199). Note: nearly all actives have a fitted effect of over 40% in size. The note with it: GBM patient neurospheres viability, ATP luminescence, 48 h; at 45.9 µM (top of the series); tumour line B. In a few lines:
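Primary testing used CD133+ neurospheres from four GBM patients, seven concentrations, 48 h exposure and ATP-based viability; confirmation added three slower-growing patient lines.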
On to `Nc1ccn([C@@H]2CS[C@H](CO)O2)c(=O)n1`, for which the activity, negative = cell killing was -9.03%.

`O=C(O)CO.[NH2-].[NH2-].[Pt+2]`: the activity, negative = cell killing is -16.9%.

Take `COC(=O)C1=C(C)NC(C)=C(C(=O)OCCN2CCN(C(c3ccccc3)c3ccccc3)CC2)C1c1cccc([N+](=O)[O-])c1` (stereo not drawn): the activity, negative = cell killing was -14.4%.

As for `COc1c(N2C[C@@H]3CCCN[C@H]3C2)c(F)cc2c(=O)c(C(=O)O)cn(C3CC3)c12`, the activity, negative = cell killing was 6.2% and 1.37%.
